According to the supplement of paper PMC13380429:

Tested on: Vero E6 infected with SARS-CoV-2
Test: inhibition of SARS-CoV-2 cytopathic effect; higher = more antiviral protection, active = above 15
Conditions: 48 h

Measured: inhibition of SARS-CoV-2 cytopathic effect

CCCCC(=O)O[C@]1(C(=O)CO)CC[C@H]2[C@@H]3CCC4=CC(=O)CC[C@]4(C)[C@H]3[C@@H](O)C[C@@]21C [hydrocortisone-valerate]
inactive: 1 nM -0.15% | 8.33 nM 3.88% | 100 nM 4.88% | 833.33 nM 4.12% | 10000 nM -1.55%

O=C(O[C@@H]1Cc2c(O)cc(O)cc2O[C@@H]1c1ccc(O)c(O)c1)c1cc(O)c(O)c(O)c1 [epicatechin-gallate-(-)]
inactive: 1 nM -1.08% | 8.33 nM 3.11% | 100 nM 5.77% | 833.33 nM 3.37% | 10000 nM -0.51%

Cc1cc2nc3c(=O)[nH]c(=O)nc-3n(C[C@H](O)[C@H](O)[C@H](O)CO)c2cc1C [riboflavin]
inactive: 1 nM -3.6% | 8.33 nM -1.59% | 100 nM -1.7% | 833.33 nM 0.03% | 10000 nM 0.32%

CC(=O)N1CC[N+](C)(C)CC1 [4-acetyl-1,1-dimethylpiperazinium]
inactive: 1 nM 0.03% | 8.33 nM -1.23% | 100 nM 0.82% | 833.33 nM 1.13% | 10000 nM 0.5%
